A selection: hits, their analogues and other compounds. The true share with any hit is near 3.8%.
Hsp70 act – Hsp70 transcriptional activation, primary screen; HeLa Hsp70 promoter luciferase reporter, luminescence; scaled: vehicle 0, proteasome-inhibitor control 100%; activation, % at 10 µM; 0.04% of 200,000 active;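 active = activation above the mean across all tested compounds plus 3 SD, cutoff set per campaign, cut at about 5.5% in these data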;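 note: 100% = MG132 at 30 µM as the positive control and 0% = DMSO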
HSF1 inhib – HSF1 inhibition. NIH3T3-HGL HSE-luciferase, MG132-induced, luminescence 8 h; active compounds read low. activity change, negative = inhibition, % at 7.5 µM (by protocol). 0.77% of 300,000 active. AID 2098;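 active = more than half of replicate wells show activity change below -50%, luminescence cut by over half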;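 note: luciferase reports HSF-1 transcriptional activity via heat shock element; 0% = median of DMSO wells and -100% = zero luminescence signal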
HSF1 activator – increases HSF-1 driven luciferase reporter signal; 1.7% of 300,000 active; activation, % at 9 µM; NIH3T3-HGL HSF-1 luciferase reporter, MG132, 8 h; 100% = twice DMSO control signal;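 active = mean replicate activation of at least 50% with a set share of replicates each reaching 50%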;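 note: 0% = median of the neutral control wells and 100% = twice that signal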
p-CIP stab down – lowers stability of the mouse p/CIP coactivator protein; F442A p/CIP-EGFP cells, EGFP fluorescence, 16 h; decrease of EGFP signal, % at 10 µM; 0.01% of 290,000 active;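 active = EGFP signal decrease of at least 30% at 10 µM or well 3 SD below plate mean, unless failing retest; inactive = the rest, including hits failing retest or dose response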
NALP1 inh – blocks the NALP1 inflammasome reconstituted in yeast | AID 2071 | inhibition, % at 10 µM | S. cerevisiae NALP1/ASC/caspase-1 growth, X-gal OD620, 72 h | 0.61% of 280,000 active; in the data active = inhibition mostly above about 24%, no sharp cut-off; inactive = mostly below about 32%
HSP90 inh – blocks HSP90-mediated luciferase refolding in reticulocyte lysate. Rabbit reticulocyte lysate, luciferase refolding luminescence, 3 h. inhibition, % at 5.6 µM. 0.91% of 290,000 active. AID 1789;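 active = inhibition above the screen-wide mean plus 3 SD, computed separately per campaign, cut at about 16% in these data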;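 note: 0% = DMSO wells and 100% = 60 µM geldanamycin wells; inhibitors lower the luminescence because luciferase stays unfolded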
* hit, by the source's call; ? = inconclusive; · = no result given.

SMILES	Hsp70 act	HSF1 inhib	HSF1 activator	p-CIP stab down	NALP1 inh	HSP90 inh
COc1ccc(C(=O)NC(=S)N(C)Cc2ccccc2)cc1Br	-0.2	21.3	53.6*	-5.8	6.9	-2.4
O=C(Nc1ccccc1N1CCCCC1)C1CCN(C(=O)c2ccc(Cl)cc2)CC1	·	-67.5*	-74.7	·	·	·
Cc1ccc(NC(=O)c2ccc3nc[nH]c3c2)nc1	·	12.9	39.2	2.4	1.9	-3.3
COc1ccccc1C(=O)NCc1ccc(-c2nc3ccccc3s2)cc1	-0.3	-59.3*	-52.8	-9.3	7.3	10.8
O=C(C1=C[C@@H](c2ccc3c(c2)OCO3)C[C@@H](OCCCCO)O1)N1CCN(Cc2ccc3c(c2)OCO3)CC1	-0.2	3.5	7.1	7.8	-6.3	7.3
O=c1c(-c2ccccc2)c1-c1ccccc1	0.2	12.8	-3.3	-11.4	5.3	20.2*
O=C(NCc1ccc(Cl)cc1)C1CCN(S(=O)(=O)c2cccc3nonc23)CC1	·	-2.0	10.6	0.9	16.3	3.7
S=C(Nc1ccc(-c2nc3ccccc3[nH]2)cc1)Nc1cccnc1	·	20.7	59.3*	-7.5	-1.4	0.9
Cn1ccsc1=NC(=O)c1ccc(S(C)(=O)=O)c([N+](=O)[O-])c1	·	12.5	7.6	-19.2	3.7	-5.3
COc1ccc(Cl)cc1C(=O)OCC(=O)NCCNC(=O)COC(=O)c1cc(Cl)ccc1OC	·	3.9	27.7	-7.2	15.4	-1.9
Cc1ccc(S(=O)(=O)NCC2CCC(C(=O)NCc3ccc4c(c3)OCO4)CC2)cc1 (stereo not drawn)	-0.4	-2.2	-5.6	-4.0	41.4*	1.9
CC(C)(C)[C@H]1C=C(C(=O)Nc2ccccc2)O[C@@H](OCCCCO)C1	·	-60.7*	-69.3	·	·	·
CC(=O)Nc1ccc2nc(C3CC3)n(Cc3ccc(Cl)cc3)c(=O)c2c1	-0.1	54.5	?	-5.5	1.0	0.8
COC(=O)c1cc(CNC(=O)c2ccc(N3CCCC3)c([N+](=O)[O-])c2)ccc1OC	·	2.1	5.4	4.1	15.5	-0.9
Nc1ccc(NC(=O)c2ccco2)c(Cl)c1	0.1	17.5	55.7*	4.3	2.9	-8.6
CCn1c(SCC(=O)NC(=O)NCc2ccco2)nnc1-c1cccs1	-0.4	-0.7	1.2	-12.7	-15.5	1.8
CCOC(=O)CSc1nc2c(sc3ccc([N+](=O)[O-])cc32)c(=O)n1Cc1ccco1	-0.4	162.0	253.6*	-5.4	18.4	-3.6
CCOc1ccc(NCc2nnc(SCC(=O)Nc3cc(C)on3)n2-c2ccccc2OC)cc1	-0.2	-36.0	-47.2	0.5	-4.9	4.9
Cn1c(=O)c2c(nc(SCC(=O)NC3CCCC3)n2C)n(C)c1=O	·	-5.0	7.6	-0.9	19.6	3.9
O=C(O)c1ccccc1-c1nc2ccccc2[nH]1	-0.2	21.0	60.0*	8.6	3.2	-0.6
Cc1cc(N=Nc2ccccc2)c(NCC(O)C(O)C(O)CO)cc1C (stereo not drawn)	0.1	5.3	14.9	5.6	-8.2	-1.4
CCCCNC(=O)c1ccc(Cn2c(=S)[nH]c3c([nH]c4ccc(OC)cc43)c2=O)cc1	-0.3	-70.7*	-70.9	-1.4	2.9	-1.5
Cc1ccc(OCc2ccc(C#N)cc2)c(C(=O)c2cc(C#N)c(=O)n(C3CC3)c2)c1	-0.1	5.7	53.1*	-10.9	18.1	-2.2
CC(C)(C)C(=O)NC(=S)NNC(=O)c1sc2ccccc2c1Cl	0.0	-68.8*	-75.2	8.2	17.8	11.6
CC(=O)N(c1ccc(C(F)(F)F)cc1)S(=O)(=O)c1ccc(N2C(=O)CCC2=O)cc1	·	-3.0	-9.3	11.6	31.7*	0.4
Cc1cc(C)nc(-n2nc(C)c(Sc3ccc(F)cc3)c2N)n1	0.3	30.7	62.2*	-2.6	11.1	-3.6
Cc1ccnc(SCc2cn3c(C)cc(C)nc3n2)n1	0.2	2.4	6.8	16.0	-3.9	-1.2
Cc1nc2c(ccc3nc(NC(=O)Cc4cccc5ccccc45)sc32)s1	0.0	-56.2*	-67.5	-7.9	33.1	1.6
N#Cc1nc(-c2ccc(Cl)cc2)oc1NCC1CCCO1 (stereo not drawn)	0.1	-0.4	-4.2	-7.6	-10.4	-0.3
